Reference: PubChem BioAssay AID1347087 (National Center for Advancing Translational Sciences (NCATS), 2019)
Records with an inconclusive call do not appear. A number with no mark means an inactive call. The source made the active and inactive calls. The call rests on the fitted dose curve.

Assay: qHTS for Inhibitors of the Functional Ribonucleoprotein Complex (vRNP) of Lassa (LASV) Arenavirus: LASV Confirmatory Screen - GLuc reporter signal
Conditions: LASV minigenome vRNP, Gaussia luciferase reporter; series mostly up to 53.9 µM
In the case of COc1cc2c(cc1OC)CC(=O)N(CCCN(C)C[C@H]1Cc3cc(OC)c(OC)cc31)CC2, the Potency is reported as “inactive”.
In the case of Cc1ccc2c(c1)C1CN(C)CCC1N2 (stereo unspecified), the Potency is reported as “inactive”.
In the case of O=C(Nc1ccc([N+](=O)[O-])cc1Cl)c1cc(Cl)ccc1O, the Potency is reported as 0.968 µM (active).
With COCCOC(=O)C1=C(C)NC(C)=C(C(=O)OC/C=C/c2ccccc2)C1c1cccc([N+](=O)[O-])c1 (stereo unspecified) the Potency was 27.3 µM (active).
For CC1=C(C)C(=O)C(CCCCC#CCCCC#CCO)=C(C)C1=O, the Potency was 24.3 µM (active).
With C=C1CC[C@@H]2[C@](C)(CO)[C@H](O)CC[C@@]2(C)[C@@H]1/C=C/C1=CCOC1=O the Potency was 21.7 µM (active).
For CCN(CC)C(=O)N[C@@H]1C=C2c3cccc4[nH]cc(c34)C[C@@H]2N(C)C1, the Potency was “inactive”.
With CCc1cncnc1N1CCN(Cc2nc3ccc(C(F)(F)F)cc3[nH]2)CC1 the Potency was 3.95 µM (active).
In the case of Oc1cc(Cl)ccc1Oc1ccc(Cl)cc1Cl, the Potency is reported as 25 µM (active).
In the case of O=C(Nc1ccccc1)c1cc([N+](=O)[O-])ccc1Cl, the Potency is reported as 24.3 µM (active).
With Nc1ccc([N+](=O)[O-])cc1O the Potency was 0.396 µM (active).
With CC12C(=O)OC(=O)C1(C)C1CCC2O1 (stereo unspecified) the Potency was 9.68 µM (active).
CCCCC[C@H](O)/C=C/C=C/C/C=C\CCCC(=O)O showed an activity, negative = inhibition of 4.46% [at 0.666 µM].
In the case of CC(O)C(O)[C@H]1CNc2nc(N)[nH]c(=O)c2N1 (stereo partly specified), the Potency is reported as “inactive”.
With COc1ccc2c(c1OC)CN1CCc3cc4c(cc3C1C2)OCO4 (stereo unspecified) the Potency was 21.7 µM (active).
With CCC[C@H](N[C@@H](C)C(=O)N1[C@@H]2CCCC[C@H]2C[C@H]1C(=O)O)C(=O)OCC the Potency was “inactive”.
